From PubChem BioAssay (NCATS)
Records with an inconclusive call do not appear. The source made the active and inactive calls. Calls come from the whole dose curve; as a rule, active = well fitted inhibition curve with a large enough effect; inconclusive = small, poorly fitted or top-dose-only effect; inactive = flat fitted curve, though single readings scatter. Peptide text beside a SMILES is read from it.

Assays:
Experiment in all cases: qHTS profiling for inhibitors of Plasmodium falciparum proliferation (AID 504749); note: nearly all actives have a fitted effect of over 60% in size
Conditions in all cases: P. falciparum in erythrocytes, SYBR Green DNA, 72 h; series mostly up to 28.7 µM
[1] = test system: CP291
Method in brief: (§1)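 P. falciparum-infected erythrocytes (0.3% parasitemia, 2.5% hematocrit final) were exposed to compounds for 72 h at 37 C in 5% CO2, then lysed with SYBR Green buffer overnight at room temperature; parasite DNA fluorescence was normalized to artemisinin and DMSO controls.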

[2] = test system: CP297
Method in brief: as §1

[3] = test system: CP305
Method in brief: as §1

[4] = test system: CP315
Method in brief: as §1

[5] = test system: CP325
Method in brief: as §1

[6] = test system: CP329
Method in brief: as §1

[7] = test system: CP335
Method in brief: as §1

[8] = test system: DFO2036
Method in brief: as §1

[9] = test system: DIV14
Method in brief: as §1

[10] = test system: DIV17
Method in brief: as §1

[11] = test system: DIV30
Method in brief: as §1

[12] = test system: Dd2
Method in brief: as §1

[13] = test system: ECU
Method in brief: as §1

[14] = test system: FAB9
Method in brief: as §1

[15] = test system: GB4
Method in brief: as §1

[16] = test system: HB3
Method in brief: as §1

[17] = test system: ICS
Method in brief: as §1

[18] = test system: JCK
Method in brief: as §1

[19] = test system: N140
Method in brief: as §1

[20] = test system: P93_24
Method in brief: as §1

Measured: Potency
Potency is the fitted concentration of half-maximal effect.

C[C@@H]1CCC2[C@@H](C)[C@@H](O)O[C@@H]3O[C@@]4(C)CC[C@@H]1[C@@]23OO4 (stereo partly drawn)
active: [1] 4.3 nM | [2] 4.8 nM | [3] 3.8 nM | [4] 6.7 nM | [5] 4.8 nM | [6] 6 nM | [7] 2.7 nM | [8] 1.6 nM | [9] 3 nM | [10] 2.7 nM | [11] 2.4 nM | [12] 1 nM | [13] 0.9 nM | [14] 0.9 nM | [15] 1.9 nM | [16] 2.8 nM | [17] 1 nM | [18] 10000 nM | [19] 1.6 nM | [20] 1 nM

C=CCSSSCC=C
inactive: [1] | [2] | [3] | [4] | [5] | [6] | [7] | [8] | [9] | [10] | [11] | [12] | [13] | [14] | [15] | [16] | [17] | [18] | [19]

CCCCC(C)(O)C/C=C/[C@H]1[C@H](O)CC(=O)[C@@H]1CCCCCCC(=O)OC (stereo partly drawn)
inactive: [1] | [2] | [3] | [4] | [5] | [6] | [7] | [8] | [9] | [10] | [11] | [12] | [13] | [14] | [15] | [16] | [17] | [18] | [19] | [20]

COc1ccc2c3c1O[C@H]1C[C@@H](O)C=C[C@@]31CCN(C)C2
inactive: [1] | [2] | [3] | [4] | [5] | [6] | [7] | [8] | [9] | [10] | [11] | [12] | [13] | [14] | [15] | [16] | [17] | [18] | [19] | [20]

CCCCCCC(O)C/C=C/CCCCCCCC(=O)O (stereo not drawn)
inactive: [1] | [2] | [3] | [4] | [5] | [6] | [7] | [8] | [9] | [10] | [11] | [12] | [13] | [14] | [15] | [16] | [17] | [18] | [19] | [20]

CCCC(=O)Nc1ncnc2c1ncn2C1OC2COP(=O)(O)OC2C1OC(=O)CCC (stereo not drawn)
inactive: [1] | [2] | [3] | [4] | [5] | [6] | [7] | [8] | [9] | [10] | [11] | [12] | [13] | [14] | [15] | [16] | [17] | [18] | [19] | [20]

CC(C(=O)O)c1ccc(N2Cc3ccccc3C2=O)cc1 (stereo not drawn)
inactive: [1] | [2] | [3] | [4] | [5] | [6] | [7] | [8] | [9] | [10] | [11] | [12] | [13] | [14] | [15] | [16] | [17] | [18] | [19] | [20]

CCCCCCCCCCCC[n+]1ccc2ccccc2c1
active: [1] 1200 nM | [2] 1070 nM | [3] 757 nM | [4] 1070 nM | [5] 1200 nM | [6] 601 nM | [7] 953 nM | [8] 562 nM | [9] 757 nM | [10] 953 nM | [11] 1350 nM | [12] 562 nM | [13] 1260 nM | [14] 1580 nM | [15] 338 nM | [16] 2510 nM | [17] 447 nM | [18] 12600 nM | [19] 708 nM | [20] 631 nM

CC1(C)C(C=C(Cl)Cl)C1C(=O)OCc1cccc(Oc2ccccc2)c1 (stereo not drawn)
inactive: [1] | [2] | [3] | [4] | [5] | [6] | [7] | [8] | [9] | [10] | [11] | [13] | [14] | [15] | [16] | [18] | [19] | [20]

CC(=O)N[C@@H](CC(=O)O)C(=O)N[C@@H](CCC(=O)O)C(=O)O (Ac-Asp-Glu-OH)
inactive: [1] | [2] | [3] | [4] | [5] | [6] | [7] | [8] | [9] | [10] | [11] | [12] | [13] | [14] | [15] | [16] | [17] | [18] | [19] | [20]

Nc1c(Br)cc(Br)cc1CNC1CCC(O)CC1 (stereo not drawn)
inactive: [1] | [2] | [3] | [4] | [5] | [6] | [8] | [9] | [10] | [11] | [12] | [13] | [14] | [16] | [18] | [19] | [20]

CCCCCCCCCCCCCC[n+]1ccc(C)cc1
active: [1] 4260 nM | [2] 4780 nM | [3] 2390 nM | [4] 4780 nM | [5] 3380 nM | [6] 4260 nM | [7] 4260 nM | [8] 4470 nM | [9] 1690 nM | [10] 1900 nM | [11] 4780 nM | [12] 2820 nM | [13] 3160 nM | [14] 12600 nM | [15] 1200 nM | [16] 3550 nM | [17] 1580 nM | [19] 7080 nM | [20] 3550 nM

COCC(=O)Nc1cc(Sc2ccccc2)ccc1N=C(NC(=O)OC)NC(=O)OC
inactive: [1] | [2] | [3] | [4] | [5] | [6] | [7] | [8] | [9] | [10] | [11] | [12] | [13] | [14] | [15] | [16] | [18] | [19] | [20]

O=C(O)CN(CCN(CC(=O)O)CC(=O)O)CC(=O)O
inactive: [1] | [2] | [3] | [4] | [5] | [6] | [7] | [8] | [9] | [10] | [11] | [12] | [13] | [14] | [15] | [16] | [18] | [19] | [20]

C[C@H]1C[C@H]2[C@@H]3CCC4=CC(=O)C=C[C@]4(C)[C@@]3(F)[C@@H](O)C[C@]2(C)[C@@]1(O)C(=O)CO
inactive: [1] | [2] | [3] | [4] | [5] | [6] | [7] | [8] | [9] | [10] | [11] | [12] | [13] | [14] | [15] | [16] | [17] | [18] | [19] | [20]

Cc1c(C)c2c(c(C)c1O)CC[C@@](C)(CCC[C@H](C)CCC[C@H](C)CCCC(C)C)O2
inactive: [1] | [2] | [3] | [4] | [5] | [6] | [7] | [8] | [9] | [10] | [11] | [12] | [13] | [14] | [15] | [16] | [17] | [18] | [19] | [20]

O=C(O)c1cc(O)c2c(c1)[O][Bi][O]2
inactive: [1] | [2] | [3] | [4] | [5] | [6] | [8] | [9] | [11] | [12] | [13] | [14] | [15] | [16] | [17] | [18] | [19] | [20]

CCOc1ccc2c(c1)C(C)=CC(C)(C)N2
inactive: [1] | [2] | [3] | [4] | [5] | [6] | [8] | [9] | [10] | [11] | [12] | [13] | [14] | [15] | [16] | [18] | [19] | [20]

CO[C@H]1C[C@@H]2CC[C@@H](C)[C@@](O)(O2)C(=O)C(=O)N2CCCC[C@H]2C(=O)O[C@H]([C@H](C)C[C@@H]2CC[C@@H](OCCO)[C@H](OC)C2)CC(=O)[C@H](C)/C=C(\C)[C@@H](O)[C@@H](OC)C(=O)[C@H](C)C[C@H](C)/C=C/C=C/C=C/1C
active: [1] 4260 nM | [2] 3790 nM | [3] 4780 nM | [4] 4260 nM | [5] 4780 nM | [6] 4780 nM | [7] 1510 nM | [8] 1410 nM | [9] 1690 nM | [10] 1690 nM | [11] 1510 nM | [12] 891 nM | [13] 1780 nM | [15] 1690 nM | [16] 2000 nM | [17] 501 nM | [18] 10000 nM | [19] 1000 nM | [20] 1410 nM

CCCC(=O)O[C@]1(C(=O)CCl)[C@H](C)C[C@@H]2[C@H]3CCC4=CC(=O)C=C[C@]4(C)[C@@]3(F)C(=O)C[C@@]21C
active: [1] 4260 nM | [2] 1900 nM | [3] 4260 nM | [4] 3790 nM | [5] 4260 nM | [6] 1900 nM | [7] 1510 nM | [8] 891 nM | [9] 6010 nM | [10] 6750 nM | [11] 4260 nM | [12] 3160 nM | [13] 2510 nM | [14] 7940 nM | [15] 2390 nM | [16] 2820 nM | [17] 3550 nM | [18] 10000 nM | [19] 3160 nM | [20] 3980 nM

CC(C)N=c1cc2n(-c3ccc(Cl)cc3)c3ccccc3nc-2cc1Nc1ccc(Cl)cc1
inactive: [1] | [2] | [3] | [4] | [5] | [6] | [8] | [10] | [11] | [12] | [13] | [14] | [15] | [16] | [18] | [19] | [20]
active: [7] 1810 nM | [17] 3160 nM

Cc1cc(C(=O)NNCc2ccccc2)no1
inactive: [1] | [2] | [3] | [4] | [5] | [6] | [7] | [8] | [9] | [10] | [11] | [12] | [13] | [14] | [15] | [16] | [17] | [18] | [19] | [20]

Cc1ccccc1OCC(O)CNCCOc1ccc(C(N)=O)cc1 (stereo not drawn)
inactive: [1] | [2] | [3] | [4] | [5] | [6] | [7] | [8] | [9] | [11] | [12] | [13] | [14] | [16] | [17] | [18] | [19] | [20]
